The results in this text go back to PubChem BioAssay (EPA / NIEHS).

By AC50 is commonly meant the concentration at which the activity in the assay is half-maximal.

The source made the active and inactive calls. Rule for the calls: active = hit-call score of the fitted dose curve at least 0.9, where 1 is the maximum; inactive = score below 0.9.

Test [1] has as its target Transcription factor E2F1 (Homo sapiens) (UniProt Q01094). Briefly: ATG_E2F_CIS: Attagene CIS-FACTORIAL HepG2 Assay for human E2F Transcription Factor 1 (AID 2282935). As to conditions: HepG2 Attagene cis-reporter, E2F reporter RNA transcripts; actives raise or lower the signal. In a few lines:
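Transient MRTU transfection of HepG2; 24 h compound exposure; RNA → oligo(dT) RT → PCR → FAM label → HpaI cut → CE fluorescence. Gain/loss of signal fit against DMSO.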

The nature of test [2]: ATG_E_Box_CIS: Attagene CIS-FACTORIAL HepG2 Assay for human Enhancer Box (E-box) (AID 2282936). The following applies: HepG2 E-box cis-reporter transcription, actives raise or lower the signal. The essentials: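 Transiently transfected HepG2, endogenous TF-driven reporters, 24 h dosing. Readout: RT-PCR plus capillary electrophoresis of fluorescent reporter fragments. Gain or loss of signal fitted bidirectionally against DMSO baseline.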

Test [3] in a line: ATG_EGR_CIS: Attagene CIS-FACTORIAL HepG2 Assay for human Early Growth Response 1 (EGR1) (AID 2282938). The following applies: HepG2 Attagene CIS-FACTORIAL EGR reporter mRNA; actives raise or lower the signal. In a few lines:
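Activity is taken as induction or loss of reporter mRNA versus DMSO, fitted bidirectionally. Transcripts from cis-regulated reporter units in transiently transfected HepG2 were measured after 24 h by RT-PCR with capillary electrophoresis.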

A short description of test [4]: ATG_M_19_CIS: Attagene CIS-FACTORIAL HepG2 Assay for M19 Transcription Factor (Internal Marker) (AID 2282939). As to conditions: HepG2 Attagene CIS-FACTORIAL M19 internal marker reporter; actives raise or lower the signal. The essentials:
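Following a 24 h exposure, RNA from transfected HepG2 cells was reverse-transcribed, PCR-amplified with reporter-specific primers, end-labelled with 6-FAM and HpaI-digested before capillary separation. Values represent gain or loss versus DMSO.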

A short description of test [5]: ATG_ERE_CIS: Attagene CIS-FACTORIAL HepG2 Assay for Estrogen Response Element (ERE) (AID 2282940). As to conditions: HepG2 ERE cis-reporter, Attagene RNA transcript; actives raise or lower the signal. In a few lines:
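HepG2, transient cis-reporter units, 24 h exposure. RNA isolated, oligo(dT) RT, reporter-specific PCR, FAM extension, HpaI cut, CE detection. Gain/loss-of-signal vs DMSO.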

The nature of test [6]: ATG_Ets_CIS: Attagene CIS-FACTORIAL HepG2 Assay for human Erythroblast Transformation Specific (ETS) (AID 2282941). As to conditions: HepG2 ETS cis-reporter transcription, actives raise or lower the signal. The essentials:
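RT-PCR/capillary electrophoresis fluorescence read-out of reporter mRNA; HepG2 transient multi-reporter transfection; 24 h compound exposure; gain or loss of signal fitted bidirectionally relative to DMSO.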

Test [7] addresses Hepatocyte nuclear factor 3-beta (Homo sapiens) (UniProt Q9Y261). As to the kind of experiment: ATG_FoxA2_CIS: Attagene CIS-FACTORIAL HepG2 Assay for human Forkhead box A2 (FOXA2) (AID 2282942). As to conditions: HepG2 cis-reporter transcription factor activity, 24 h; actives raise or lower the signal. The essentials:
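Reporter transcript induction is measured by fluorescence after capillary electrophoresis of RT-PCR products from HepG2 cells exposed 24 h. Cis-regulated reporter units report endogenous factor activity; curves fitted both directions against DMSO.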

Test [8] is described as follows: ATG_FoxO_CIS: Attagene CIS-FACTORIAL HepG2 Assay for human Forkhead box O (FoxO) (AID 2282943). As to conditions: HepG2 Attagene cis-reporter, FoxO element, mRNA; actives raise or lower the signal. The essentials: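 Read-out: fluorescence of 6-FAM-labelled reporter cDNA fragments resolved by capillary electrophoresis. Transiently transfected HepG2 cells were dosed for 24 h; activity fitted in both directions relative to DMSO controls.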

A short description of test [9]: ATG_GATA_CIS: Attagene CIS-FACTORIAL HepG2 Assay for human GATA Binding Protein (AID 2282944). As to conditions: HepG2 GATA cis-element reporter, Attagene multiplex mRNA; actives raise or lower the signal. In a few lines: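 DMSO serves as negative control and baseline for bidirectional fitting of reporter mRNA changes. HepG2 cells bearing transiently transfected cis-promoter reporters were exposed 24 h; transcripts detected via RT-PCR and capillary electrophoresis.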

The nature of test [10]: ATG_GLI_CIS: Attagene CIS-FACTORIAL HepG2 Assay for human Zinc Finger Protein GLI1 (AID 2282945). The following applies: HepG2, Attagene cis-factorial reporter mRNA, GLI element; actives raise or lower the signal. The essentials:
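Transiently transfected HepG2 cells report endogenous transcription factor activity via cis-element-driven reporter units. After 24 h compound exposure, reporter mRNA was measured by RT-PCR with capillary electrophoresis; bidirectional fitting against DMSO baseline.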

Test [11] is described as follows: ATG_ISRE_CIS: Attagene CIS-FACTORIAL HepG2 Assay for human Interferon Regulatory Factor 1 (IRF1) binding to an Interferon-Stimulated Response Element (ISRE) (AID 2282948). As to conditions: HepG2 ISRE cis-reporter (Attagene), mRNA transcription readout; actives raise or lower the signal. The essentials: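 Read-out: fluorescent RT-PCR products resolved by capillary electrophoresis, reporting endogenous transcription factor activity via ISRE-driven reporter mRNA in transfected HepG2 cells dosed for 24 h; gain or loss fitted relative to DMSO.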

Test [12] is described as follows: ATG_M_32_CIS: Attagene CIS-FACTORIAL HepG2 Assay for M32 Transcription Factor (Internal Marker) (AID 2282949).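 Note: background control marker of the multiplexed CIS panel rather than a real target.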 The following applies: HepG2 Attagene cis-factorial M32 reporter, mRNA; actives raise or lower the signal. In a few lines:
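Using DMSO as baseline, bidirectional curve fits were applied to reporter mRNA signals. These came from transiently transfected HepG2 cells exposed for 24 h, with RNA analysed by RT-PCR, FAM primer extension, HpaI digestion and CE.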

Test [13] in a line: ATG_M_06_CIS: Attagene CIS-FACTORIAL HepG2 Assay for M06 Transcription Factor (Internal Marker) (AID 2282950). The following applies: HepG2 Attagene CIS-FACTORIAL M06 internal marker reporter; actives raise or lower the signal. The essentials: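 Fluorescence-labelled RT-PCR products from cis-promoter reporter units, cut with HpaI and resolved by capillary electrophoresis, give the signal. Cells are human HepG2, dosed for 24 h. Serves as background control, fitted relative to DMSO.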

Test [14] has as its target Hypoxia-inducible factor 1-alpha (Homo sapiens) (UniProt Q16665). As to the kind of experiment: ATG_HIF1a_CIS: Attagene CIS-FACTORIAL HepG2 Assay for human Hypoxia Inducible Factor 1 (HIF1A) (AID 2282951). As to conditions: HepG2 Attagene cis-factorial HIF1a reporter transcription; actives raise or lower the signal. In a few lines:
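Fluorescence intensity of capillary-separated, 6-FAM-labelled reporter amplicons gives mRNA induction in HepG2 cells carrying transfected cis-promoter reporter units; cells exposed 24 h, responses fitted up or down from DMSO.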

Test [15] concerns the target Hepatocyte nuclear factor 6 (Homo sapiens) (UniProt Q9UBC0). As to the kind of experiment: ATG_HNF6_CIS: Attagene CIS-FACTORIAL HepG2 Assay for human Hepatocyte Nuclear Factor 6 (HNF6) (AID 2282952). As to conditions: HepG2 Attagene cis-factorial HNF6 reporter transcription; actives raise or lower the signal. The essentials:
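First, HepG2 cells were transfected with the multiplexed cis reporter library and dosed with chemical for 24 h. Next, RNA was reverse-transcribed, PCR-amplified and fluorescently labelled. Finally, HpaI-digested fragments were read by capillary electrophoresis.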

Test [16] concerns the target Heat shock factor protein 1 (Homo sapiens) (UniProt Q00613). As to the kind of experiment: ATG_HSE_CIS: Attagene CIS-FACTORIAL HepG2 Assay for human Heat Shock Transcription Factor 1 (HSE) (AID 2282953). The following applies: HepG2 HSE cis-reporter, Attagene RNA transcription; actives raise or lower the signal. The essentials: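 After a 24 h incubation with test chemical, transfected HepG2 cells were harvested for RNA; reporter transcripts were measured by RT-PCR and capillary electrophoresis. Values reflect gain or loss of signal relative to DMSO.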

Test [17] can be described thus: ATG_MRE_CIS: Attagene CIS-FACTORIAL HepG2 Assay for human Metal Responsive Element (MRE) (AID 2282954). As to conditions: HepG2 MRE cis-reporter transcription, Attagene multiplex; actives raise or lower the signal. In a few lines: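 RT-PCR/capillary electrophoresis readout of reporter mRNA, 24 h post-dosing, in HepG2 cells transfected with multiplexed cis-regulated reporter constructs. Gain or loss of signal fitted bidirectionally against DMSO baseline.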

For test [18], the target named is Bile acid receptor (Homo sapiens) (UniProt Q96RI1). As to the kind of experiment: ATG_IR1_CIS: Attagene CIS-FACTORIAL HepG2 Assay for human Nuclear Receptor Subfamily 1 Group H Member 4 (NR1H4), IR1 submotif (AID 2282946). As to conditions: IR1 reporter transcription, actives raise or lower the signal. In a few lines:
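Fluorescence of capillary-separated, HpaI-digested RT-PCR reporter products gave IR1-element mRNA induction in HepG2 cells 24 h after dosing. Endogenous transcription factors drove the cis-regulated reporters; activity was fitted bidirectionally against DMSO.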

Sequence of Hypoxia-inducible factor 1-alpha (Homo sapiens) (Q16665 whole entry, looked up): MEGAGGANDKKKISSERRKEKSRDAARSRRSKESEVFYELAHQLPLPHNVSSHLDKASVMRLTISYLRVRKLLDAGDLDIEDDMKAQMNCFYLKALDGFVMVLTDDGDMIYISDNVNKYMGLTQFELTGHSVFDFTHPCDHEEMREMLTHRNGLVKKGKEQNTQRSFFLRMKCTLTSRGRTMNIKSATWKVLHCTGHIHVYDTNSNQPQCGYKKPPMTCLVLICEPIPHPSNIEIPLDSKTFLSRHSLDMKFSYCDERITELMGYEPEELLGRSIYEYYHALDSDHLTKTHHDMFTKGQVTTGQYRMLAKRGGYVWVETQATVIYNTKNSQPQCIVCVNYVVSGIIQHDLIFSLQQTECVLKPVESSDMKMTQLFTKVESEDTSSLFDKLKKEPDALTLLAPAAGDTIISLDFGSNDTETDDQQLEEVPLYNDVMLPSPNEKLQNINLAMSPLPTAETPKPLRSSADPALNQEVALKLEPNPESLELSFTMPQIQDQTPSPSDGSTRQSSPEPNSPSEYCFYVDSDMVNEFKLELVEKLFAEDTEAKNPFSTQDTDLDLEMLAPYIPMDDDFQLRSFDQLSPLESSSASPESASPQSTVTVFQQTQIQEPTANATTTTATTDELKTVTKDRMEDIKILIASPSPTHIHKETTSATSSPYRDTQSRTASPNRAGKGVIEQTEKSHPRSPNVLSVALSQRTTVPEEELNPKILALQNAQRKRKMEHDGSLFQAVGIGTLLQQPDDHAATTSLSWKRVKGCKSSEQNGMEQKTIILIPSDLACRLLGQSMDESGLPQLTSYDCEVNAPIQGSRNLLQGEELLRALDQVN
Sequence of Hepatocyte nuclear factor 3-beta (Homo sapiens) (Q9Y261 whole entry, looked up): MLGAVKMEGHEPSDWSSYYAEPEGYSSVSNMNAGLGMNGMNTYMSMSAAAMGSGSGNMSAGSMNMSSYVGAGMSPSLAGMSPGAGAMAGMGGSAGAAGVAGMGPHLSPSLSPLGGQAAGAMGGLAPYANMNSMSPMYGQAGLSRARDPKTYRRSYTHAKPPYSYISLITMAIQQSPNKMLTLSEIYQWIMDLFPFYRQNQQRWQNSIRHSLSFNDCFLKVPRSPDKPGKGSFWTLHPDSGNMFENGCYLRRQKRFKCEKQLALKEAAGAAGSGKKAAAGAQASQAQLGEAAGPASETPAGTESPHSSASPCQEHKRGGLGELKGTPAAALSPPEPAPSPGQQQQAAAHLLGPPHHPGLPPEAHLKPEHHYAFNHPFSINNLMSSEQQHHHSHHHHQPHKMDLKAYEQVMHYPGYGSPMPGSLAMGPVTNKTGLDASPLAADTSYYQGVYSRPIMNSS
Sequence of Transcription factor E2F1 (Homo sapiens) (Q01094 whole entry, looked up): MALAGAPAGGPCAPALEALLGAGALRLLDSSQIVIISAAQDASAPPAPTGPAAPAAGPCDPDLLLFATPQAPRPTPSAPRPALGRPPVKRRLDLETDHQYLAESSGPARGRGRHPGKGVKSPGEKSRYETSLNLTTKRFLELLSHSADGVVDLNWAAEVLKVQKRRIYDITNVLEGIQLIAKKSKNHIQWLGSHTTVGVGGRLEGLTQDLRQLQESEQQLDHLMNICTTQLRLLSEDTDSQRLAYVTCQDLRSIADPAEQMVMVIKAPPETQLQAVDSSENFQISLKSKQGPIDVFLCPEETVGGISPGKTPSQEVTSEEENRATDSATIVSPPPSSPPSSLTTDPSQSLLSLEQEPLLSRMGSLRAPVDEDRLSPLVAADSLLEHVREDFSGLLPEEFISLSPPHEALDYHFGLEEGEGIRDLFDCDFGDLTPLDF
Sequence of Hepatocyte nuclear factor 6 (Homo sapiens) (Q9UBC0 whole entry, looked up, the tested form may be a part): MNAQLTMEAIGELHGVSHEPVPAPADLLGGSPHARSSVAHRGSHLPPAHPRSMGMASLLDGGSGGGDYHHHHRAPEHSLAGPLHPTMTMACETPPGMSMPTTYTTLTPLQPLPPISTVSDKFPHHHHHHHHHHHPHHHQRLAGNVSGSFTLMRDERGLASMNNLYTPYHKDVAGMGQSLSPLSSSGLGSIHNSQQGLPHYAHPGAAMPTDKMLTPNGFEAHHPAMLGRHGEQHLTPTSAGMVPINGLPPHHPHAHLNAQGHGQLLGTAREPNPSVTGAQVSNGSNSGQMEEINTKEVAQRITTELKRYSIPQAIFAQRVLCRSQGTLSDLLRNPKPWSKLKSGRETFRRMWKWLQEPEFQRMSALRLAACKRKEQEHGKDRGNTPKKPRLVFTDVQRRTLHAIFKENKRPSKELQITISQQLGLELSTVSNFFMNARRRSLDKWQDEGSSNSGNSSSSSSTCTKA
Sequence of Heat shock factor protein 1 (Homo sapiens) (Q00613 whole entry, looked up): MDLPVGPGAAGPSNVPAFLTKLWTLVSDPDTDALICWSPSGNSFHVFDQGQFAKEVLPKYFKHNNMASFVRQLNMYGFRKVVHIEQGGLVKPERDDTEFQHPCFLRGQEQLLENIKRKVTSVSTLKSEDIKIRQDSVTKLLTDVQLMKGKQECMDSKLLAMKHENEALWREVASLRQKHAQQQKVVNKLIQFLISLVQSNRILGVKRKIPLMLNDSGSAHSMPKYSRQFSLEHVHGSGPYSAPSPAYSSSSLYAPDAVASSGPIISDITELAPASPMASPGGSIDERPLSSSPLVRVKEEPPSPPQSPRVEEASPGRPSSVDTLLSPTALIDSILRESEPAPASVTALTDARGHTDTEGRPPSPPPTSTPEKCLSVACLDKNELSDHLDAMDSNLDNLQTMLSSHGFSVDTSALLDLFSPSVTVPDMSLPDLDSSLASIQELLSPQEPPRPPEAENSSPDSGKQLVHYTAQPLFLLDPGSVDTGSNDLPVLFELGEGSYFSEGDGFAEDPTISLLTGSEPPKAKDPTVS
Sequence of Bile acid receptor (Homo sapiens) (Q96RI1 whole entry, looked up): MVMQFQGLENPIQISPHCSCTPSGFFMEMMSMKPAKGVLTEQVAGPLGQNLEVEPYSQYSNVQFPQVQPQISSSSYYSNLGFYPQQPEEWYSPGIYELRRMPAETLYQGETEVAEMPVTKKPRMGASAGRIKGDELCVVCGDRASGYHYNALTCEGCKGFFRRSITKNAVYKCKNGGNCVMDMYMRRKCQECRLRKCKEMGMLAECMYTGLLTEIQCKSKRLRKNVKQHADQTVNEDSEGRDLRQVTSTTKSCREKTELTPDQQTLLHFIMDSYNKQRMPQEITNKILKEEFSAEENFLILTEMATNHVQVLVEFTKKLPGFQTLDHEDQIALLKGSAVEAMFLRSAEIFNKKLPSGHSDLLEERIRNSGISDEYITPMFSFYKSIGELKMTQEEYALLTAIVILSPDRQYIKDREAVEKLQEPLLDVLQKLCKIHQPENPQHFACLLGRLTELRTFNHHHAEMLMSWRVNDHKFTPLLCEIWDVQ

With `Nc1c(Cl)c(F)nc(OCC(=O)O)c1Cl`, the call in test [1], in test [2], in [3], in test [4], in test [5] and in [6] was inactive. The molecule was called inactive in test [7], in test [8], in test [9], in [10], in test [11] and in [12]. Moreover, the molecule was classed as inactive in test [13], in [14] and in test [15].

As for `CCCN(CC)CC1COC2(CCC(C(C)(C)C)CC2)O1` (configuration not stated), the result in [1], in test [2], in [4], in [5], in test [6] and in [8] was inactive. The result in test [9], in [10], in test [11], in [12] and in test [13] was inactive. Further, the AC50 was 15 µM (active) in test [3]; 16.9 µM (active) in test [7]; 22.7 µM (active) in [14]; 50 µM (active) in test [15]; 60.3 µM (active) in test [16]; 50 µM (active) in test [17].

As for `Cn1c(-c2ccccc2)cc(-c2ccccc2)[n+]1C`, the molecule was called inactive in [1], in test [2], in test [3], in test [4], in test [5] and in test [6]. The molecule was classed as inactive in test [7], in test [8], in test [9], in test [10], in test [11] and in test [12]. Besides, the call in [13], in [14], in test [15] and in test [17] was inactive.

With `CNC(=O)Oc1cccc2ccccc12`, the call in [1], in [3], in [4], in test [6], in test [7] and in [8] was inactive. Also, the call in test [9], in [10], in test [18], in [11], in test [12] and in [13] was inactive. For the same molecule, the call in [14], in test [15] and in [16] was inactive. In addition, the AC50 in [2] is 9.92 µM (active); in test [5], 50 µM (active); in test [17] it was 50 µM (active).

Turning to `CC(C)Nc1nc(Cl)nc(NC(C)C)n1`, the outcome in test [1], in [2], in test [3], in test [4], in test [5] and in test [6] was inactive. Moreover, the outcome in test [7], in test [8], in test [9], in test [10], in [11] and in [12] was inactive. Besides, the result in test [13], in test [14], in test [15] and in [16] was inactive.
